Experimental data published in PubChem BioAssay AID1159580 (chemical genetic matrix, 2015).
Where “and” joins values, the source holds several entries; their conditions need not be identical. Equal entries are not always repeated. Out of some 5,500 compounds screened, about 2,000 (36%) were called active. About 18% were inconclusive and are not listed. Rule as the data show it: active = normalized growth mostly below about 0.91 (no sharp cut-off); inconclusive = no clear call, values can overlap the other calls; inactive = mostly above about 0.92. The list shows a part of the results.

Assay: chemical genetic growth profiling, strain panel (AID 1159580);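 also: tested at 20 µM; growth read once vehicle control cultures reached saturation at 30 °C; 1 = growth at the plate median or of vehicle wells; lower values mean less growth of the strain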
Conditions: S. cerevisiae deletion strains, growth OD

Measured: normalized growth

OC(c1cc(C(F)(F)F)nc2c(C(F)(F)F)cccc12)C1CCCCN1 (stereo not drawn)
inactive: locus YAL021C, strain ccr4, active compounds read low 0.995 | locus YAL026C, strain drs2, active compounds read low 0.972 | locus YAL030W, strain snc1, active compounds read low 1.02 | locus YBL061C, strain skt5, active compounds read low 1.01 | locus YBR009C, strain hhf1, active compounds read low 1.01 | locus YBR021W, strain FUR4, active compounds read low 0.965 | locus YBR023C, strain chs3, active compounds read low 1 | locus YBR171W, strain sec66, active compounds read low 1.02 | locus YBR229C, strain ROT2, active compounds read low 0.988 | locus YBR231C, strain swc5, active compounds read low 1.01 | locus YBR279W, strain paf1, active compounds read low 1.02 | locus YCL011C, strain gbp2, active compounds read low 1.01 | locus YCL016C, strain dcc1, active compounds read low 1 | locus YCL029C, strain bik1, active compounds read low 0.999 | locus YCL069W, strain vba3, active compounds read low 0.999 | locus YCR088W, strain abp1, active compounds read low 1.01 | locus YDL005C, strain med2, active compounds read low 1.01 | locus YDL035C, strain GPR1, active compounds read low 0.968 | locus YDL040C, strain nat1, active compounds read low 1.02 | locus YDL074C, strain BRE1, active compounds read low 0.945 | locus YDL101C, strain DUN1, active compounds read low 0.993 | locus YDL134C, strain PPH21, active compounds read low 0.966 | locus YDL185W, strain tfp1, active compounds read low 0.979 | locus YDL192W, strain arf1, active compounds read low 0.997 | locus YDR001C, strain nth1, active compounds read low 1.01 | locus YDR069C, strain doa4, active compounds read low 1.01 | locus YDR101C, strain arx1, active compounds read low 0.993 | locus YDR137W, strain rgp1, active compounds read low 1.12 | locus YDR150W, strain NUM1, active compounds read low 0.995 | locus YDR159W, strain sac3, active compounds read low 0.999 | locus YDR162C, strain NBP2, active compounds read low 0.969 | locus YDR195W, strain ref2 1.02 | locus YDR297W, strain sur2, active compounds read low 1.01 | locus YDR318W, strain mcm21, active compounds read low 0.988 | locus YDR334W, strain swr1, active compounds read low 1.01 | locus YDR335W, strain msn5, active compounds read low 1.01 | locus YDR388W, active compounds read low 0.995 | locus YDR392W, strain spt3, active compounds read low 0.997 | locus YDR502C, strain sam2, active compounds read low 0.987 | locus YEL003W, strain gim4, active compounds read low 1.02 | locus YEL037C, strain rad23, active compounds read low 1.02 | locus YEL061C, strain CIN8 (second series), active compounds read low 1 | locus YEL061C, strain CIN8, active compounds read low 0.994 | locus YER015W, strain faa2, active compounds read low 1.01 | locus YER016W, strain bim1, active compounds read low 1.01 | locus YER110C, active compounds read low 0.996 | locus YER111C, strain swi4, active compounds read low 1.01 | locus YER155C, strain BEM2 (second series), active compounds read low 1.02 | locus YER155C, strain BEM2, active compounds read low 0.997 | locus YER167W, strain BCK2, active compounds read low 0.971 | locus YFR010W, strain ubp6, active compounds read low 1 | locus YGL078C, strain dbp3, active compounds read low 0.985 | locus YGL086W, strain mad1, active compounds read low 0.988 | locus YGL167C, strain pmr1, active compounds read low 1.02 | locus YGL173C, strain kem1, active compounds read low 1.02 | locus YGL227W, strain vid30, active compounds read low 1 | locus YGL240W, strain doc1, active compounds read low 1.03 | locus YGL248W, strain PDE1, active compounds read low 0.997 | locus YGL253W, strain hxk2, active compounds read low 1 | locus YGR078C, strain PAC10, active compounds read low 0.98 | locus YGR135W, strain pre9, active compounds read low 0.973 | locus YGR229C, strain SMI1, active compounds read low 0.95 | locus YGR252W, strain gcn5, active compounds read low 0.922 | locus YHR013C, strain ard1, active compounds read low 1 | locus YHR027C, strain rpn1, active compounds read low 1.02 | locus YHR030C, strain SLT2, active compounds read low 0.994 and 0.969 | locus YHR079C, strain IRE1 (second series), active compounds read low 0.985 | locus YHR079C, strain IRE1, active compounds read low 0.984 | locus YHR094C, strain hxt1, active compounds read low 0.988 | locus YHR129C, strain ARP1, active compounds read low 0.99 | locus YHR142W, strain chs7, active compounds read low 0.984 | locus YHR200W, strain rpn10, active compounds read low 0.996 | locus YIL066C, strain RNR3, active compounds read low 0.973 | locus YIL073C, strain SPO22, active compounds read low 0.979 | locus YIL125W, strain kgd1, active compounds read low 0.995 | locus YIR030C, strain dcg1, active compounds read low 0.99 | locus YJL092W, strain hpr5, active compounds read low 1.01 | locus YJL095W, strain BCK1 (second series), active compounds read low 1 | locus YJL095W, strain BCK1, active compounds read low 0.969 and 0.948 | locus YJL115W, strain asf1, active compounds read low 1.01 | locus YJL129C, strain trk1, active compounds read low 1.02 | locus YJL134W, strain LCB3, active compounds read low 0.993 | locus YJL154C, strain vps35, active compounds read low 1.01 | locus YJL164C, strain tpk1, active compounds read low 0.986 | locus YJL166W, strain qcr8, active compounds read low 1.02 | locus YJL168C, strain set2, active compounds read low 0.99 | locus YJL187C, strain SWE1 (second series), active compounds read low 0.991 | locus YJR043C, strain POL32, active compounds read low 0.979
